Records with an inconclusive call do not appear. Values without a mark were called inactive. The source made the active and inactive calls. Calls come from the whole dose curve; as a rule, active = well fitted inhibition curve with a large enough effect; inconclusive = small, poorly fitted or top-dose-only effect; inactive = flat fitted curve, though single readings scatter.

The values below come from PubChem BioAssay (NCATS).

For this test, the target named is Phospholipid hydroperoxide glutathione peroxidase GPX4 (Homo sapiens) (UniProt P36969). As to the kind of experiment: Primary qHTS Assay for Inhibitors of Recombinant Selenoprotein Glutathione Peroxidase 4 (GPX4) (AID 1845192). Note: nearly all actives have a fitted effect of over 65% in size. Particulars: recombinant GPX4, GR-coupled NADPH fluorescence, 15 min; series mostly up to 50 µM; activity change, negative = inhibition: at the top concentration. The text has this: Assay Provider: Elias S.J. Arner MD PhD.
Phospholipid hydroperoxide glutathione peroxidase GPX4 (Homo sapiens), sequence (P36969 whole entry, looked up): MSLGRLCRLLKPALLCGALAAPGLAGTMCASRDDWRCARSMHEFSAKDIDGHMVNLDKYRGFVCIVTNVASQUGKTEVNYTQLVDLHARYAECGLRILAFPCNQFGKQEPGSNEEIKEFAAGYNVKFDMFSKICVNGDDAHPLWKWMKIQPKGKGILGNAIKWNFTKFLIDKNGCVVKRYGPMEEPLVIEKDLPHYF
Department of Medical Biochemistry and Biophysics
Karolinska Institutet, Solna, Stockholm, Sweden
Selenoprotein glutathione peroxidases (GPX), like the ubiquitously expressed GPX1 and the ferroptosis modulator GPX4, enact their antioxidant activities by reducing hydroperoxides using glutathione. […] GPX1 and GPX4 inhibitors have thus shown promise as anti-cancer agents. Existing inhibitors are often promiscuous, or modulate GPX activity only indirectly, so novel direct inhibitors identified through screening against GPX1 and GPX4 could be valuable. Here, we developed optimized glutathione reductase (GR)-coupled GPX assays for the biochemical high-throughput screen (HTS) of almost 12,000 compounds with known mechanisms of action. Initial hits were triaged using a GR counter-screen, assessed for isoform specificity using a separate GPX2 assay, and were assessed for general selenocysteine-targeting activity using a thioredoxin reductase (TXNRD1) assay. With this suite of assays, we identified novel GPX1/GPX2- and GPX4-specific inhibitors and can here present a validated pipeline for future discovery research for selenoprotein-targeting agents.
SEQUENCE No. (e.g., 1, 2, 3, etc.); […] (e.g., Cells, Incubation, Reagent, etc.); VALUE; DESCRIPTION.
1; Reagent 1; 3 uL; 333.33 nM GPx4 enzyme or no enzyme control in 1536-well, black, solid Greiner assay plate.
2; Compound; 25 nL; Kalypsis pin tool (Wako USA) equipped with a 1536-well pin head.
3; Incubation; 30 min; room temperature.
4; Reagent 2; 1 uL; 500 nM GR, 5 mM GSH, 2.5 mM NADPH solution
5; Reagent 3; 1 uL; 2.5 mM CHP in 50% EtOH.
6; Detection; Fluorescence; ViewLux microplate reader, excitation 340 nm and emission 450 nm.
7; Incubation; 15 min; room temperature.
8; Detection; Fluorescence; ViewLux microplate reader, excitation 340 nm and emission 450 nm.
NOTES (numbers refer to Sequence numbers above)
1. 3 µL of 333.33 nM GPX4 and 0.016% BSA in assay buffer (50 mM Tris-HCl, 2 mM EDTA (pH 7.5), 150 mM NaCl) was added to columns 3-48 of 1536-well plates using a BioRAPTR Flying Reagent Dispenser (Let's Go Robotics (LGR), Carlsbad, CA). A no-enzyme control (0.01% BSA in TES assay buffer) was added to columns 1-2.
2. 25 nL, library and DMSO controls were added to each well with a pin tool (Kalypsys).
3. The assay plates were incubated for 30 minutes at room temperature.
4. 1 µL of master mix (500 nM glutathione reductase (GR), 5 mM reduced glutathione (GSH), 2.5 mM NADPH in assay buffer) was added.
5. 1 µL of cumene hydroperoxide (CHP) ([2.5 mM] in 50% EtOH) was then added within 5 minutes to initiate the reaction. Final concentrations were: 200 nM GPX4, 1 mM GSH, 0.5 mM CHP, 0.5 mM NADPH, 100 nM GR, 0.01% BSA.
6. Initial fluorescence readout (t=0) at 340/450 nm was measured using a ViewLux multimodal detector (PerkinElmer, Waltham, MA).
8. Endpoint fluorescence readout (t=15) at 340/450 nm was measured 15 min after room temperature incubation.
Take `CCCN(CCC)[C@@H]1CCc2cccc(O)c2C1`: the result was inactive.

Take `NC(N)=Nc1ccc2[nH]c3c(c2c1)C[C@@]1(O)[C@H]2Cc4ccc(O)c5c4[C@@]1(CCN2CC1CC1)[C@H]3O5`: the “activity change, negative = inhibition” value was 1.1%. `C[C@H](Cc1ccc2c(c1)OC(C(=O)O)(C(=O)O)O2)NC[C@H](O)c1cccc(Cl)c1`: the result was inactive. With `COC(=O)C12C(=O)C(C)(O)C(=O)C1(C)C(C)=CC1C34CCC(OC3=O)C(C)(CO)C4CCC12C` (stereo not given), the “activity change, negative = inhibition” value is -5.98% [at 27.8 µM]. As to `CCCC(=O)OC(C(Cl)(Cl)Cl)P(=O)(OC)OC` (stereo not given), the “outcome” value was “inactive [at 100 µM]”.

Turning to `CCCN(CCC)[C@H]1CCc2c(F)ccc(O)c2C1`, the “activity change, negative = inhibition” value was 1.85%. With `OCc1cnc[nH]1`, the result was inactive.

For the compound `CC(C)(O)[C@H]1O[C@H]2CC[C@@]3(C)[C@@](O)(CC[C@H]4Cc5c([nH]c6ccccc56)[C@@]43C)C2=CC1=O`, the “activity change, negative = inhibition” value is -14.7% [at 27.8 µM].

For `CN1[C@H]2CC[C@@H]1[C@@H](C(=O)O)[C@@H](OC(=O)c1ccccc1)C2`, the “activity change, negative = inhibition” value is -12.5% [at 100 µM]. As to `Oc1ccc2c3c1O[C@H]1c4oc5ccccc5c4C[C@@]4(O)C(C2)N(CC2CC2)CCC314` (stereo not given in full), the “activity change, negative = inhibition” value is 2.65%. Turning to `NNC(N)=O`, the result was inactive. With `Cc1sc2ccccc2c1CC1=NCCN1`, the “activity change, negative = inhibition” value was -20%. Consider `CC(C)(C)OC(=O)NC1[C@H]2CNC[C@@H]12` (stereo not given in full), for which the “activity change, negative = inhibition” value was 1.86%. Consider `Clc1ccc(N2CC3CCC(C2)N3)nn1`, for which the outcome was inactive. Turning to `N#C[C@@H](O[C@@H]1O[C@H](CO[C@@H]2O[C@H](CO)[C@@H](O)[C@H](O)[C@H]2O)[C@@H](O)[C@H](O)[C@H]1O)c1ccccc1`, the “activity change, negative = inhibition” value was -6.38% [at 27.8 µM]. Still for that read-out and setting: under `Clc1cc(I)cc(Cl)c1NC1=NCCN1` stands -13.3%; under `C[C@]12CCC(=O)C=C1C=C[C@@H]1[C@@H]2CC[C@@]2(C)[C@H]1CC[C@@]2(O)CCC(=O)O`, -20.6%.

With `CO[C@H]1CC=C2CCN3CCC4=C(CC(=O)OC4)[C@]23C1`, the outcome was inactive. On the same count and under the same terms, with `CCN1C[C@@]2(COC)C3[C@@H](OC)C4[C@@H]1C3([C@@H]1C[C@]3(O)[C@H](OC(=O)c5ccccc5)[C@@H]1[C@]4(OC(C)=O)[C@@H](O)[C@@H]3OC)[C@H](OC)C[C@H]2O` the entry was “inactive”. As for `CCN1C[C@]2(OC(=O)c3ccccc3NC(C)=O)CC[C@H](OC)[C@@]34[C@@H]2C[C@@H]([C@@H]13)[C@@]1(O)C[C@H](OC)[C@H]2C[C@@H]4[C@]1(O)[C@H]2OC`, the “activity change, negative = inhibition” value was 10.1%. Consider `CN1C2CCC1CC(OC(c1ccccc1)c1ccccc1N)C2` (stereo not given), for which the result was inactive. Consider `CN1C(=O)N(c2ccc(C#N)c(C(F)(F)F)c2)C(=O)[C@]1(CO)c1ccccc1`, for which the “activity change, negative = inhibition” value was 1.68%.

Consider `C1=C2CCCN[C@H]2[C@@H]2C[C@H]1[C@H]1CCCCN1C2`, for which the “activity change, negative = inhibition” value was 3.97%.

As to `CCCN1CCc2cccc3c2[C@H]1Cc1ccc(O)c(O)c1-3`, the “activity change, negative = inhibition” value was -13.6%. For the compound `NCCCP(=O)(O)O`, the outcome was inactive.

Consider `O=[N+]([O-])/C=C/c1ccc2c(c1)OCO2`, for which the result was inactive.

Take `Oc1ccc2c3c1O[C@H]1c4[nH]c5ccccc5c4C[C@@]4(O)C(C2)N(CC2CC2)CCC314` (stereo not given in full): the “activity change, negative = inhibition” value is 0.107%. For the compound `CC(C)NP(=O)(NC(C)C)OP(=O)(NC(C)C)NC(C)C`, the result was inactive. With `CN1CC[C@@]2(C)c3cc(OC(=O)Nc4ccccc4)ccc3N(C)[C@@H]12`, the “activity change, negative = inhibition” value is -7.4%. Still for that read-out and setting: with `CC(C)C1(OO)C=C2C(=O)CC3C(C)(C(=O)O)CCCC3(C)C2CC1` (stereo not given) the figure was -12.9% [at 27.8 µM]; with `N#CCCN`, 0.642%. For the compound `Cn1ncnc1COc1nn2c(-c3c(F)cccc3F)nnc2cc1C1CCC1`, the “activity change, negative = inhibition” value was 1.24%. The same measure, in the same setting: with `CN1CCCC1CCOC(c1cc2nccc(C(=O)O)c2[nH]1)c1ccccc1Cl` (stereo not given) the figure was 0.97%.

Consider `CC(C)(C)c1o[nH]c(=O)c1CC(N)C(=O)O` (stereo not given), for which the result was inactive.

For `OC1(c2ccc(Cl)cc2)c2ccccc2C2=NCCN21` (stereo not given), the “activity change, negative = inhibition” value was -7.23%.

In the case of `CN1CCC(c2c[nH]c3ccc(O)cc23)CC1`, the outcome was inactive. On the same count and under the same terms, with `Oc1ccc2c3c1O[C@H]1[C@@H](O)CC[C@@]4(O)[C@@H](C2)N(CC2CCC2)CC[C@]314` the entry was “inactive”. On to `CC1CCC(C(C)C)C(OC(=O)c2ccccc2N)C1` (stereo not given), for which the “activity change, negative = inhibition” value is 4.28%.

For `NC(CCCCCP(=O)(O)O)C(=O)O` (stereo not given), the “activity change, negative = inhibition” value was -0.568%. For the compound `C[C@]12CC[C@@H](O)C[C@H]1CC[C@@H]1[C@@H]2CC[C@]2(C)C(=O)CC[C@@H]12`, the “activity change, negative = inhibition” value is -1.34%.
